Compound activity from PubChem.
RmlCD inh mix: inhibitors of RmlC and RmlD coupled enzymes | RmlC/RmlD coupled enzyme inhibition, 384-well mixture HTS | inhibition, % at 5.5 µM | 110,000 compounds, 0.39% hits | AID 1532; in the data active = inhibition above about 30%, passing the limit was not always enough
YopH inh: inhibitors of Yersinia enterocolitica YopH tyrosine phosphatase; fluorescence Ex485/Em525; inhibition, % (concentration not given with the values); 140,000 compounds, 0.16% hits; in the data active = inhibition above about 50%
RmlCD artifact: RmlC/RmlD fluorescence artifact, counter-screen; RmlC/RmlD assay fluorescence artifact counter-screen; shares compounds with RmlCD inh mix; calls only; 360 compounds, 96% hits; call rule not given here;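 also: compound alone with no enzyme and no substrates present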
A number is an active result. Sampled rows, rich in hits. Any-hit rate of the full collection: about 0.44%.

What do the screens show for `Cc1ccc(/C=C/C(=O)c2ccccc(=O)c2O)cc1C`?
YopH inh: inactive

Results for Cc1ccc(S(=O)(=O)NC(C(=O)Oc2ccc3ccc(=O)oc3c2)c2ccccc2)cc1 (stereo not given) ?
YopH inh: inactive

Results for COc1cccc(N2[C@@H](CC(C)=O)c3ccc(/C=C/C(C)=O)cc3S2(=O)=O)c1 ?
RmlCD inh mix: inactive

Results for CCN(CC)S(=O)(=O)c1cc(C(=O)OCC(=O)Nc2ccc(-c3nc4ccc(C)cc4s3)cc2)ccc1F ?
YopH inh: inactive

Results for c1ccc2cc(-c3cc4ccccn4c3)ccc2c1 ?
RmlCD inh mix: 91; YopH inh: inactive; RmlCD artifact: active

Results for CCCCc1nnc(NC(=O)C(C)Sc2nc(C)cc(=O)[nH]2)s1 (stereo not given) ?
RmlCD inh mix: inactive; YopH inh: inactive

Results for O=c1cccc2n1Cc1cc3ccccc3nc1-2 ?
RmlCD inh mix: 55; YopH inh: inactive; RmlCD artifact: active

What do the screens show for `CC1(C)CCC23CC[C@]4(C)C(OC2=O)(C3C1)[C@H]1O[C@H]1C1[C@@]2(C)CC[C@@H](O)C(C)(C)C2CC[C@]14C` (stereo not given in full)?
RmlCD inh mix: inactive

What do the screens show for `COc1ccc(/C=C(\C#N)C(=O)Nc2cc(S(=O)(=O)N3CCCCC3)ccc2N2CCCCC2)cc1`?
YopH inh: inactive

How did Cc1ccc(-c2cc(C(F)(F)F)c(C#N)c(=O)[nH]2)cc1 do in these assays?
YopH inh: inactive

Results for O=c1[nH]c2ccccc2n1CCCSc1cnc2ccccc2n1 ?
RmlCD inh mix: inactive; YopH inh: inactive

What do the screens show for `Cc1cc(C)c2c(n1)nn1c(NCCOCCO)cc(C)nc21`?
RmlCD inh mix: 44.1; YopH inh: inactive

Results for CCOC(=O)c1sc(Nc2ccccc2)nc1C ?
RmlCD inh mix: inactive; YopH inh: inactive

How did O=C(c1ccc(Cl)cc1)N1CCCC(c2ccccc2)=N1 do in these assays?
RmlCD inh mix: inactive; YopH inh: inactive

What do the screens show for `Nc1ccc(-c2nc3ccc(N)cc3o2)cc1`?
RmlCD inh mix: 104; YopH inh: inactive; RmlCD artifact: active

How did CCOc1cccc(Nc2cc3n(c(=O)n2)CCc2cc(OC)c(OC)cc2-3)c1 do in these assays?
RmlCD inh mix: inactive; YopH inh: inactive

How did Cc1cccn2c(=O)c3cc(C(=O)NCC4CCCO4)c(=N)n(Cc4cccnc4)c3nc12 (stereo not given) do in these assays?
RmlCD inh mix: 36.6; YopH inh: inactive

Results for Cc1c(Br)c(=O)oc2c(Br)c(O)c(O)cc12 ?
YopH inh: inactive

How did COc1cc(S(=O)(=O)Nc2cccc(C)c2)ccc1NC(=O)c1ccncc1 do in these assays?
YopH inh: inactive

Results for CCc1cc2c(-c3ccccc3)cc(=O)oc2c(CN2CCOCC2)c1O ?
RmlCD inh mix: inactive; YopH inh: inactive

How did CC(=O)c1cc2cc(O)ccc2o1 do in these assays?
RmlCD inh mix: 136; YopH inh: inactive; RmlCD artifact: active

Results for O=C(COC(=O)c1ccccc1Cl)NC(=O)NCc1ccccc1 ?
YopH inh: inactive

Results for [O-][n+]1cccc2ncc3cscc3c21 ?
YopH inh: inactive

Results for CC(=O)Oc1cc2oc(=O)c3c(c2cc1Cl)CCC3 ?
YopH inh: inactive; RmlCD artifact: active

How did CCn1c2ccccc2c2nnc(SCCCn3c(=O)[nH]c4ccccc43)nc21 do in these assays?
RmlCD inh mix: 82.0; YopH inh: inactive; RmlCD artifact: inactive

How did CCNC(=O)NC(=O)COC(=O)c1ccccc1SCC(=O)NC(=O)NCC do in these assays?
RmlCD inh mix: active; YopH inh: inactive; RmlCD artifact: active

Results for CCCc1cc(NCC2CCCO2)n2c(nc3ccccc32)c1C#N (stereo not given) ?
RmlCD inh mix: 101.9; YopH inh: inactive; RmlCD artifact: active

Results for COCC(=O)N(C)c1nnc(-c2ccccn2)s1 ?
RmlCD inh mix: 110.6; YopH inh: inactive; RmlCD artifact: active

Results for Nc1nnnn1/N=C/c1ccc(O)cc1 ?
RmlCD inh mix: inactive; YopH inh: inactive

What do the screens show for `CCOc1ccc(N(CC(=O)NCC2CCCO2)S(=O)(=O)c2ccc(SC)cc2)cc1` (stereo not given)?
RmlCD inh mix: inactive; YopH inh: inactive

What do the screens show for `COCCNc1cc(C)nc2c(-c3ccccc3OC)c(C)nn12`?
RmlCD inh mix: inactive; YopH inh: inactive

How did CCc1cc(=O)oc2c(CN3CCN(C)CC3)c(O)c(Cl)cc12 do in these assays?
RmlCD inh mix: 125.9; YopH inh: inactive; RmlCD artifact: active

Results for COC(=O)c1ccc(/C(O)=C(\C#N)c2nc3ccccc3s2)cc1 ?
RmlCD inh mix: inactive; YopH inh: inactive

How did O=S(=O)(c1cccc(-c2cn3cccnc3n2)c1)N1CCCCCC1 do in these assays?
RmlCD inh mix: inactive; YopH inh: inactive

Results for O=C(Nc1ccc(S(=O)(=O)N2CCN(Cc3ccccc3)CC2)cc1)c1cnccn1 ?
RmlCD inh mix: inactive; YopH inh: inactive

How did O=C(Nc1cccc(C(F)(F)F)c1)c1cccnc1N1CCN(c2ccccc2)CC1 do in these assays?
RmlCD inh mix: inactive; YopH inh: inactive
